Rows were chosen to be rich in hits. Some 19% of all compounds tested hit in one or more screens of this group.
Shiga toxin inh – A qHTS for Small Molecule Inhibitors of Shiga Toxin; actives 9.2% (n = 290,000); Vero cells, Shiga toxin protein synthesis inhibition reporter; inhibition, % at 38.7 µM; in the data active = inhibition mostly above about 28%, no sharp cut-off; inactive = mostly below about 43%; note: 0% is about no effect
AMA1-RON2 inh – qHTS for Inhibitors of AMA1-RON; Towards Development of Antimalarial Drug Lead: Primary Screen; AlphaScreen AMA1-biotinylated RON2 peptide binding; actives 0.2% (n = 360,000); Potency, µM (highest dose often 58.2 µM), inactives show top-dose activity change, negative = inhibition, hits mostly inhibitors; Plasmodium falciparum AMA1 (3D7) - RON2 peptide interaction;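 note: potency is the fitted concentration of half-maximal effect; 0% = vehicle wells and -100% = peptide control; nearly all actives have a fitted effect of over 45% in size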
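AMA1 (3D7) with his tag at 25 nM final met compounds first, then biotinylated RON2 peptide at 25 nM; detection used donor plus acceptor beads, 10 µg/mL apiece, read by AlphaScreen after 30 min at room temperature.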
Pf growth 48h – Primary qHTS for delayed death inhibitors of the malarial parasite plastid, 48 hour incubation; AID 504832, 2011; Potency, µM (top dose mostly 28.7 µM), inactives show at the highest dose activity change, negative = inhibition, actives largely listed as inhibitors; actives 5.9% (n = 310,000); P. falciparum luciferase growth in erythrocytes, 48 h; note: potency is the fitted concentration of half-maximal effect; % is set by controls: 0 for no effect and ±100 for the full control effect
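Luciferase-expressing parasites in RBCs, 2% Hct / 0.1% parasitemia final; RPMI 1640 + 0.5% Albumax; 37 C, 5% CO2, one generation; luminescence read-out, lower signal = inhibition.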
SARS PLpro yeast – qHTS of Yeast-based Assay for SARS-CoV PLP; S. cerevisiae expressing SARS-CoV PLpro, growth rescue; Potency, µM (doses to about 32.9 µM), for inactives: top-dose activity, positive = growth rescue, most hits filed as activators; actives 0.19% (n = 330,000); AID 485353, 2010; calls by dose curve; note: potency is the fitted concentration of half-maximal effect; 0% is about no effect; nearly all actives have a fitted effect of over 55% in size
CHX counter – Cycloheximide Counterscreen for Small Molecule Inhibitors of Shiga Toxin. cell reporter, cycloheximide protein synthesis inhibition counterscreen. max response, %. actives 12% (n = 300,000). AID 2314, 2010; in the data active = max response mostly above about 13%, no sharp cut-off; inactive = mostly below about 14%; note: read at 38.3 µM for the half of the compounds with a filed dose; 0% is about no effect
Pf growth 96h – Primary qHTS for delayed death inhibitors of the malarial parasite plastid, 96 hour incubation. P. falciparum luciferase reporter growth, 96 h. actives 6.9% (n = 320,000). Potency, µM (highest dose often 28.7 µM), for the others: at the top dose activity change, negative = inhibition, hits mostly inhibitors; note: potency is the fitted concentration of half-maximal effect; % is set by controls: 0 for no effect and ±100 for the full control effect
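Delayed-death screen, second-generation endpoint: infected erythrocytes, 2% hematocrit, 0.05% parasitemia final; 96 hours at 37 C, 5% CO2; luciferase detection reagent; luminescence decrease equals reduced growth.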
* = called active by the depositor; i = inactive; ? = inconclusive; nt = no result given. Unless noted, calls come from the whole dose curve; as a rule, active = well fitted curve in the direction sought with a large enough effect; inconclusive = small, poorly fitted or top-dose-only effect, or another doubt; inactive = no such curve, though single readings can be large; an effect the other way counts as inactive or inconclusive.

SMILES | Shiga toxin inh | AMA1-RON2 inh | Pf growth 48h | SARS PLpro yeast | CHX counter | Pf growth 96h
Cc1ccc(NC(=O)C2CCN(C(=O)NC3CCCCC3)CC2)cc1 | 12 | 16% | ? | 5% | -4 | 2%
CCN(CC)CCNc1oc(-c2ccccc2)nc1S(=O)(=O)c1ccccc1 | nt | -1% | nt | 4% | nt | nt
COc1ccccc1NC(=O)c1sc2nc(-c3ccco3)ccc2c1N | 70 | 22% | 13% | -11% | 20* | nt
CCC(NC(=O)Cc1cccs1)c1ccccc1 (configuration not stated) | -9 | 10% | 3% | -8% | 2 | 5.9µM*
Cc1ccc(-c2nc(Nc3ccc(N4CCOCC4)cc3)c3ccccc3n2)cc1 | 52* | ? | 13µM* | -4% | 16 | ?
CCOc1ccc(S(=O)(=O)N2CCCC(C(=O)NCc3cccnc3)C2)cc1 (configuration not stated) | -6 | 14% | 1% | -6% | -3 | 35%
Cc1c(C)n(C)c2ccc(C(=O)NCCCN3CCN(c4ccccc4F)CC3)cc12 | -5 | -27% | 10µM* | -3% | -4 | -20%
COc1ccc(NC(=O)/C(C#N)=C/c2cccnc2)c(OC)c1 | -11 | -5% | -20% | -1% | -3 | 1µM*
CCOc1ccc(C(=O)Nc2ccc3nc(N4CCN(CC)CC4)cc(C)c3c2)cc1 | -17 | -4% | 2.3µM* | 0% | -8 | 18%
C/C(=N/NC(=O)c1ccc(O)cc1)c1cccc([N+](=O)[O-])c1 | 59* | -9% | 43% | 2% | 31* | ?
CC(=O)c1ccc(N2CCCC2)c(F)c1 | 81* | nt | 43% | -2% | 17* | nt
CCOC(=O)c1c(C)[nH]c2c1cc(O)c1ccccc12 | 65* | 11% | 0.15µM* | -6% | 34* | ?
CCC(=O)Nc1ccc(Br)cn1 | -5 | -6% | 7% | 0% | 11 | 7%
O=c1c2ccccc2nnn1CSc1nnc(Nc2ccccc2)s1 | -7 | -9% | 13% | -1% | -1 | ?
CN1CCN(C(=S)NC(=O)/C=C/c2ccccc2)CC1 | 33 | 20% | 9% | 15% | 19 | nt
NC(=S)Nc1nc2ccccc2s1 | 64* | 85% | ? | 0% | 38* | ?
CCOc1ccc(OCc2ccc(C(=O)Nc3cccnc3)o2)cc1 | 158* | -8% | 12µM* | 1% | 31* | 9.3µM*
O=C(Nc1nc2cc3c(cc2s1)OCCO3)c1ccco1 | -14 | -5% | -39% | -13% | -8 | -65%
COc1ccc(C(C)=O)cc1CSCCC(=O)O | 8 | -1% | 13% | -4% | 2 | 9%
COc1ccccc1NCC(=O)N/N=C/c1cccnc1 | 4 | 51% | 0% | 0% | 13 | ?
O=C(NC(NC1CCS(=O)(=O)C1)C(Cl)(Cl)Cl)c1ccc(Br)cc1 (configuration not stated) | -25 | 2% | 33% | -4% | -5 | ?
CC(Oc1cc(Cl)ccc1Cl)C(=O)N/N=C\c1ccnn1C (configuration not stated) | 11 | -4% | -10% | 6% | -1 | 10%
COc1cccc(/C=N/NC(=O)CCc2c(C)n[nH]c2C)c1O | 7 | 100% | ? | 0% | 1 | 46%
Cc1cc(-c2nnc(-c3ccccc3)c(-c3ccccc3)n2)c(C)o1 | -9 | 34% | 13µM* | -3% | -4 | ?
Cc1cc(C)c(NC(=O)/C=C\C(=O)O)c([N+](=O)[O-])c1 | -2 | 13% | nt | -28% | 1 | 7%
SMILES | Shiga toxin inh | AMA1-RON2 inh | Pf growth 48h | SARS PLpro yeast | CHX counter | Pf growth 96h
O=c1nccc(N/N=C/c2ccccc2)[nH]1 | 37* | -15% | nt | 6% | 37* | 66%
CCOC(=O)c1ccc2c(c1)nc(SCC(=O)c1cc3ccccc3o1)n2CC | -5 | 11% | nt | 5% | -4 | ?
O=C(NCCc1cccs1)c1ccc(Cl)c(Cl)c1 | 72* | 32% | 61% | 1% | 44* | 51%
Cn1c(SCc2nnc(-c3ccc(F)cc3)o2)nnc1C1COc2ccccc2O1 (configuration not stated) | 8 | -2% | ? | 26% | 4 | ?
CN(C)CC(C)(C)CNS(=O)(=O)c1ccc(Cl)c(Cl)c1 | -9 | 47% | ? | 0% | 0 | 5%
CCOc1ccc(NC(=O)CN(C)C(=O)c2sc3ccccc3c2Cl)cc1OCC | nt | -22% | -6% | -1% | nt | 0%
C=CCNC(=S)N/N=C/c1ccc(-c2cccc([N+](=O)[O-])c2)o1 | 41* | 78% | ? | -1% | 16* | 53%
C/C(=C\C(=O)c1cccnc1)Nc1ccc(C(=O)O)cc1 | -9 | 36% | 8% | 3% | -2 | nt
CC1=NN(C(=O)c2ccccc2F)C(O)(c2ccc(Cl)cc2)C1 (configuration not stated) | 57 | 64% | 0% | -11% | 15 | 13µM*
O=C(NNC(=S)NC(=O)c1ccco1)c1ccc(NC(=O)c2ccccc2)cc1 | -9 | 60% | ? | -5% | -8 | 61%
CCOC(=O)Cc1c(C)nc2cc(-c3ccc(C)cc3)[nH]n2c1=O | 38 | -2% | 38% | 2% | 15* | 65%
O=C(CN1C(=O)c2cccnc2Oc2ccc(Cl)cc21)Nc1ccccc1F | 14 | -9% | ? | 2% | 13* | 7%
CCOC(=O)C1(CCOC)CCN(C(=O)c2ccc(CSC)o2)CC1 | 11 | -10% | -20% | -2% | 5 | -23%
COc1ccc(NC(=O)c2cc(-c3cc(Cl)ccc3C)n[nH]2)cn1 | nt | 11% | nt | nt | nt | nt
